# Hits are enriched below; roughly 1.2% of the tested compounds scored in any of these assays.
# HUVEC tox TNFa – toxic to HUVEC cells under TNF alpha stimulation; HUVEC TNFalpha-stimulated, Hoechst cell count, imaging; cell count reduction, % at 2 µM; 0.17% of 93,000 active;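 active means cell count reduction exceeding the screen mean by over 5 SD, scaled to untreated wells per plate, cut at about 78% in these data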;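 further: cells counted after 24 h of TNF alpha exposure following the 1 h pretreatment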
# VCAM1 TNFa inh – reduces TNF alpha induced VCAM1 expression in HUVEC | inhibition, % at 2 µM | 0.48% of 95,000 active | HUVEC TNFa-induced VCAM-1 immunofluorescence, high-content imaging;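 active means inhibition above the batch mean plus 3 SD, with images confirmed as a hit by eye, cut at about 37% in these data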;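 further: 0% = TNF-stimulated DMSO wells and 100% = unstimulated control wells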
# E-sel TNF inh – TNF alpha driven E-selectin expression inhibition; HUVEC TNFa-induced E-selectin immunofluorescence, high content; inhibition, % at 2 µM; 0.71% of 120,000 active; AID 1246;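 active means inhibition above the batch mean plus 3 SD, and confirmed as a hit on visual image review, cut at about 43% in these data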;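 further: 0% = TNF-stimulated DMSO wells and 100% = unstimulated control wells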
# cytoskel mod – cytoskeleton assembly modification | HUVEC TNFa F-actin phalloidin imaging, high content | inhibition, % at 2 µM | 0.18% of 91,000 active | AID 836;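 active means inhibition above the batch mean plus 3 SD and confirmed as a hit by visual image inspection, cut at about 30% in these data, passing the limit was not always enough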
# An asterisk follows results filed as active; . = no result given.
SMILES,HUVEC tox TNFa,VCAM1 TNFa inh,E-sel TNF inh,cytoskel mod
CCc1ccc(N/C(N)=N/c2nc(CSc3ccccn3)cc(=O)[nH]2)cc1,.,.,3,.
Cc1nc2ccccc2n1CC(O)COCC1CC=CCC1 (stereo unspecified),96*,-43,14,2
C/C(=N\NC(=O)c1cccc(C)c1)c1ccc(N2CCOCC2)cc1,2,-9,100*,-13
CC(C)Sc1nc2c(c(=O)n1-c1ccc(F)cc1)SCC2,6,94*,12,2
COc1ccccc1-c1cc(C(F)(F)F)nc(S(=O)(=O)CCCC(=O)N2CCCCC2C)n1 (stereo unspecified),-15,71*,.,21
COC(=O)c1ccsc1NC(=O)C1=COCCO1,92*,25,.,-34
O=C1C2C3CC(C(Br)C3Br)C2C(=O)N1c1ccccn1 (stereo unspecified),-9,8,-9,-3
Cc1ccc(NC(=O)Cn2nnc(-c3ccccc3NC(=O)c3cccs3)n2)cc1,55,60*,-70,-3
Cc1ccc(NC2=C/C(=N/S(=O)(=O)c3cccs3)c3ccccc3C2=O)cc1C,.,.,-4,.
O=C(Nc1cc2ccccc2oc1=O)c1ccccc1,.,.,72*,.
COc1ccc(NC(=O)Cn2nnc(-c3ccccc3NC(=O)c3cccs3)n2)cc1,-12,-3,7,-6
CC1CC1c1ccc(/C=C(\C#N)C(=O)Nc2ccc(Cl)cc2)o1 (stereo unspecified),.,.,64*,.
c1ccc(-n2c(Sc3cnccn3)nnc2-c2cccs2)cc1,9,-3,63*,-12
Cn1c(SCC(=O)NC2CCCCC2)nnc1-c1cccc(N)c1,2,54*,3,-11
Cc1cc(-c2ccccc2)nc(N/N=C/c2ccco2)n1,4,-4,8,-25
O=C(Oc1ccc(/C=N/Nc2ccccc2)cc1)c1ccccc1,-10,9,58*,4
COc1ccc(/C=N/n2cc(-c3ccccc3)nc2N)cc1,.,.,65*,.
COc1cccc(/C=N/n2c(CO)nc3ccccc32)c1OC,-29,-7,0,2
O=c1cc(C(Cl)(Cl)Cl)oc2c1ccc1ccccc12,30,80*,12,-10
CCC(C)Sc1nc(O)cc(=O)[nH]1 (stereo unspecified),78*,15,.,-2
O=C1c2cccc(OCC(=O)N3CCCc4ccccc43)c2CCN1Cc1ccc(Br)cc1,.,.,81*,.
CCC(C)(C(=O)NC1CCCCC1)N(C(=O)c1ccccn1)c1ccc(C)cc1 (stereo unspecified),-21,-4,-23,5
CCN1CCN(c2ncc3c(n2)CC(c2cc(OC)c(OC)c(OC)c2)CC3=O)CC1 (stereo unspecified),-16,16,.,0
Cc1ccc(N2C(=O)[C@@H]3C(C(=O)CCN4C(=O)c5ccccc5C4=O)=NN[C@@H]3C2=O)cc1,.,.,65*,.
Cc1ccc(C)n1NC(=O)c1cccs1,41,22,100*,-47
SMILES,HUVEC tox TNFa,VCAM1 TNFa inh,E-sel TNF inh,cytoskel mod
Nc1ccc(Br)cc1-c1nc2ccccc2[nH]c1=O,.,.,100*,.
CCc1cc(C(=O)Nc2ccccc2)cs1,.,.,63*,.
CCOC(=O)C(C)Oc1cccc2c(=O)n(CC(=O)Nc3ccc4c(c3)OCCO4)ccc12 (stereo unspecified),-3,3,.,-5
Cc1nnc(SCc2cn3ccsc3n2)n(N)c1=O,82*,62*,-14,31
Cc1c(C(=O)Nc2ccc(F)cc2)nnn1-c1cccc(C(F)(F)F)c1,.,.,13,.
COc1ccc(S(=O)(=O)NCc2csc(-c3cccnc3)n2)cc1,-23,-1,70*,-3
O=C(CNc1ccc(C(F)(F)F)cc1[N+](=O)[O-])OCC(=O)c1ccccc1,-43,19,17,-5
O=C(CCn1c(=O)oc2ccccc21)N1CCN(c2ccccc2F)CC1,80*,41,.,0
COc1ccc(C(=O)NCC(C)C)c(OC)c1,-12,-5,91*,-16
O=S(=O)(Nc1ccc(-n2cccc2)cc1)c1ccccc1,26,40*,36,-25
CCOc1ccccc1C(=O)NCCC(=O)O,.,.,-19,100*
Oc1ccc(/C=C/c2ccc3ccccc3n2)cc1,.,.,-11,.
O=C(NC(=S)Nc1cccc(NC(=O)c2ccc(Cl)cc2Cl)c1)c1cccs1,.,.,11,.
CCOc1ccc(Nc2cc(C)nc(N3CCOCC3)n2)cc1,-41,-1,-1,-7
Cc1ccc(CCNC(=O)C2CCCN(S(=O)(=O)c3c(C)noc3C)C2)cc1 (stereo unspecified),9,19,.,-11
CCNc1nc(N)nc(Oc2ccc(C(=O)OC)cc2)n1,-18,-6,-17,4
C=CCNC(=S)NNC(=O)c1ccc(Br)cc1,.,.,63*,.
CCC(C)(C)NC(=O)Cc1ccc(OC)c(OC)c1,3,18,23,-6
CC(C)(C)c1cc[n+](/C(C(=S)Nc2ccccc2F)=C(/[O-])c2ccc3c(c2)OCCO3)cc1,.,.,-10,.
C=CCn1c(COc2ccc(Cl)cc2)nnc1SCC(=O)N/N=C/c1cccc(O)c1,-29,6,-7,66*
N#CC1=C2SCC(O)(c3ccccc3)N2C(=O)CC1c1cccs1 (stereo unspecified),17,17,.,35*
COC(=O)c1cc2sccc2n1CC(=O)N1CCCc2ccccc21,-11,12,.,3
Cc1cc(=O)oc2cc(OCC(=O)N3CCCc4ccccc43)ccc12,-9,3,.,-4
COC(=O)C(NC(=O)c1ccccc1)c1ccccc1 (stereo unspecified),-6,-26,60*,-8
CCCc1nc2c(sc3nc4c(cc32)COC(C)(C)C4)c(=O)n1CCN(C)C,.,.,-1,.
SMILES,HUVEC tox TNFa,VCAM1 TNFa inh,E-sel TNF inh,cytoskel mod
CCOC(=O)c1c(C)c(C(=O)O)n(C)c1C,-28,-3,.,76*
O=C(c1ccc(Cn2cc(Br)cn2)cc1)N1CCN(c2ccccc2)CC1,6,26,-11,-5
Nn1c(SCC(=O)Nc2ccc3c(c2)OCCO3)nnc1C(F)(F)F,-9,1,.,34*
CCOC(=O)c1sc(N(C)C)nc1-c1ccccc1,4,18,-28,-10
Cc1ccccc1C(=O)O/N=C1\CCS(=O)(=O)c2sccc21,2,-16,.,1
CCC(=O)Nc1cccc(NC(=O)c2cc3ccccc3o2)c1,87*,86*,.,-56
CCN1C(=O)/C(=C\c2cn(-c3ccccc3)nc2-c2cccnc2)SC1=S,.,.,83*,.
CN(C)C(=O)c1cccn1-c1ncc(C(F)(F)F)cc1Cl,.,.,27,.
COc1ccc(-c2nnc(SCC(=O)N3CCN(c4ccccc4)CC3)o2)cc1OC,.,.,-15,.
